Bioassay records: PubChem, National Center for Advancing Translational Sciences (NCATS)
Only some compounds are listed: those with a hit (about 12% of all), similar ones and a draw of the others.
Sfp PPTase inh: qHTS Assay for Inhibitors of Bacillus subtilis Sfp phosphopantetheinyl transferase (PPTase); 310,000 compounds, 3.5% hits; Biochemical Sfp PPTase activity, qHTS; 4'-phosphopantetheinyl transferase ffp (Bacillus subtilis), Q9F4F7; Potency, µM, usual class: inhibitors; AID 1490, 2009;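 also: the enzyme is Sfp with the accession as filed and its product quenches rhodamine fluorescence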
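After 15 min at room temperature with compound, 15 nM Sfp received 5 uM rhodamine-CoA plus 12.5 uM BHQ-2-ybbR (50 mM Hepes pH 7.6, 10 mM MgCl2). Rate came from the fluorescence difference over 30 min, ex 525/em 598 nm.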
G9a inh: qHTS Assay for Inhibitors of Histone Lysine Methyltransferase G9a | 350,000 compounds, 8.8% hits | Histone-lysine N-methyltransferase EHMT2 (Homo sapiens), Q96KQ7 | Potency, µM (highest dose often 102 µM), actives largely listed as inhibitors | G9a H3K9 monomethylation, AlphaScreen, 2 h | AID 504332, 2011; also: nearly all actives have a fitted effect of over 75% in size
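Methyltransferase reactions run at room temperature for 2 h (20 nM enzyme, 500 nM biotin-H3K9 peptide, 20 uM SAM) after a 15 min compound preincubation; product detected by AlphaScreen beads and anti-H3K9me1 antibody.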
PLK1 PBD inh: qHTS for Inhibitors of PLK1-PDB (polo-like kinase 1 - polo-box domain): Primary Screen; AID 720504, 2013; Potency, µM, usual class: inhibitors; 360,000 compounds, 2.8% hits; Plk1 PBD binding of FITC phosphopeptide, fluorescence polarization; also: series mostly up to about 57 µM; nearly all actives have a fitted effect of over 65% in size
JMJD2A Tudor: qHTS Assay for Inhibitors of JMJD2A-Tudor Domain; AlphaScreen JMJD2A-Tudor / H3K4me3 peptide binding; Potency, µM (top dose mostly 114 µM), hits mostly inhibitors; 390,000 compounds, 4.4% hits; also: nearly all actives have a fitted effect of over 50% in size
HP1b chromo inh: HTS for Inhibitors of HP1-beta Chromodomain Interactions with Methylated Histone Tails | Chromobox protein homolog 1 (Homo sapiens), P83916 | AlphaScreen HP1-beta / biotin-H3K9me3 peptide binding | Potency, µM (series often up to 114 µM), most hits filed as inhibitors | 390,000 compounds, 0.56% hits | AID 540317, 2011; also: nearly all actives have a fitted effect of over 70% in size
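AlphaScreen: HP1-beta (50 nM) preformed 30 min with biotin-H3(1-18)K9me3 peptide (50 nM) in PBS pH 7.4, 0.01% Tween-20. Compound added for 30 min at RT, then streptavidin donor/nickel chelate acceptor beads (10 ug/mL) for 30 min.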
BAZ2B inh: qHTS Assay for Inhibitors of BAZ2B | 360,000 compounds, 4.4% hits | Bromodomain adjacent to zinc finger domain protein 2B (Homo sapiens), Q9UIF8 | AID 504333, 2011 | Potency, µM (doses to about 114 µM), actives largely listed as inhibitors | AlphaScreen BAZ2B-H3K14Ac peptide displacement; also: nearly all actives have a fitted effect of over 60% in size
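BAZ2B 50 nM plus b-H3(5-23)K14Ac 50 nM, PBS pH 7.4/0.01% Tween-20, 30 min RT; compound added (max 110 uM), 30 min RT; streptavidin donor/Ni-chelate acceptor beads 10 ug/mL final, 20 min dark; AlphaScreen read.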
Each line names hits and unclear results; the compound was inactive in the other large screens. Calls follow the shape of the dose curve; as a rule, active = well fitted curve in the direction sought with a large enough effect; inconclusive = small, poorly fitted or top-dose-only effect, or another doubt; inactive = no such curve, though single readings can be large; an effect the other way counts as inactive or inconclusive.

COc1ccc(C(=O)n2nnc3ccccc32)cc1Br	G9a inh inconclusive, PLK1 PBD inh 1.5µM, BAZ2B inh inconclusive
Cc1ccc(OC(C)C(=O)N2CC(=O)Nc3ccccc32)cc1 (stereo not given)	G9a inh 3.5µM
COc1ccc(C(=O)Nc2ccc(N3CCN(C)CC3)cc2)cc1OC	none (no result: G9a inh)
COCCN(Cc1cc2ccc(C)cc2n2nnnc12)Cc1nnnn1C(C)(C)C	none
Cc1ccc(N(C)C(=O)Cn2ncc3c([nH]c4ccccc43)c2=O)cc1C	G9a inh inconclusive (no result: Sfp PPTase inh, PLK1 PBD inh)
CC(=O)c1c(C)[nH]c(C(=O)OCC(=O)N2CC(C)OC(C)C2)c1C (stereo not given)	BAZ2B inh inconclusive (no result: Sfp PPTase inh)
CCOC(=O)c1c(NS(C)(=O)=O)sc2c1CCC(C)C2 (stereo not given)	G9a inh 56µM, PLK1 PBD inh inconclusive, BAZ2B inh inconclusive
Nc1c(C(=O)NCc2ccco2)c2nc3ccccc3nc2n1CCc1ccccc1	Sfp PPTase inh 50µM, G9a inh inconclusive
CCCN(CCC)C(=O)CSc1ncccc1C(=O)O	Sfp PPTase inh inconclusive, G9a inh inconclusive, JMJD2A Tudor 89µM
O=C(/C=C1\NC2(CCCC2)Cc2ccccc21)C(=O)N/N=C/c1ccc(O)c(O)c1	G9a inh 11µM, JMJD2A Tudor 10µM, HP1b chromo inh inconclusive, BAZ2B inh 40µM
CCc1cccc(C)c1Nc1nn2c(=O)c3ccccc3nc2s1	G9a inh 7.1µM, HP1b chromo inh inconclusive (no result: Sfp PPTase inh, PLK1 PBD inh)
S=c1[nH]nc(-c2n[nH]c3c2CCC3)n1/N=C/C=C/c1ccco1	Sfp PPTase inh 11µM, PLK1 PBD inh inconclusive, JMJD2A Tudor 5µM, BAZ2B inh inconclusive (no result: G9a inh)
CC[n+]1ccc(C[n+]2ccccc2)c2ccccc21	Sfp PPTase inh 50µM, G9a inh 1.6µM, JMJD2A Tudor inconclusive, HP1b chromo inh 79µM, BAZ2B inh 10µM
O=C(Cc1cccs1)NC(Cc1c[nH]c2ccccc12)C(=O)O (stereo not given)	G9a inh 56µM, JMJD2A Tudor 22µM
COc1ccc(-c2ccc(F)cc2)cc1C1C2C=CCC(C)C2C(=O)N1Cc1ccccc1 (stereo not given)	none (no result: G9a inh, PLK1 PBD inh, BAZ2B inh)
CN(C)c1ccc2c(O)cc(=O)n(C)c2c1	G9a inh inconclusive
OC[C@@H]1O[C@H](O)[C@H](O)[C@@H](O)[C@@H]1O	none (no result: G9a inh, PLK1 PBD inh, JMJD2A Tudor, HP1b chromo inh, BAZ2B inh)
N#C/C(=C\c1ccc(O)c(O)c1)S(=O)(=O)c1ccccc1	G9a inh 3.16µM, JMJD2A Tudor inconclusive, HP1b chromo inh inconclusive, BAZ2B inh 10µM
COc1ccc(CNC(=O)CC(c2ccc(OC)c(OC)c2)N2Cc3ccccc3C2=O)cc1 (stereo not given)	none (no result: Sfp PPTase inh, PLK1 PBD inh)
COc1ccccc1N1CCN(S(=O)(=O)c2ccc3c(c2)NC(=O)C(C)S3)CC1 (stereo not given)	none
COCCCNCCCCOc1cccc(Br)c1	G9a inh 28µM, JMJD2A Tudor 2.5µM, BAZ2B inh inconclusive
S=c1[nH]c2nc(Cl)c(Cl)nc2[nH]1	none (no result: Sfp PPTase inh, G9a inh, JMJD2A Tudor, HP1b chromo inh, BAZ2B inh)
CN(C)CCCN(C(=O)COc1ccc(Cl)cc1)c1nc2ccc(F)cc2s1	G9a inh 56µM
COc1ccccc1C(=O)Nc1ccc(N2CCN(C(C)=O)CC2)cc1	none
Fc1ccc(NCc2nnc3n2CCCCC3)cc1Cl	none (no result: Sfp PPTase inh, PLK1 PBD inh)
